Among the data in PubChem BioAssay are z-score values, retold here.

Test [1] in a line: compound effects on lung adenocarcinoma cell viability – A549, calcein-AM fluorescence, 48 h, basal, profiling panel (AID 1162). The settings on record: higher = more signal.
A short description of test [2]: compound effects on differentiated 3T3-L1 adipocyte viability – cell-based, 3T3-L1 adipocytes, calcein-AM fluorescence, 48 h, basal, profiling panel (AID 1163). The settings on record: 3T3-L1 adipocytes viability, higher = more signal.
Test [3] is described as follows: compound effects on hepatocellular carcinoma cell viability – HepG2, calcein-AM fluorescence, 48 h, basal, profiling panel (AID 1164). The settings on record: higher = more signal.
A short description of test [4]: compound effects on multiple myeloma cell viability – MM1S, calcein-AM fluorescence, 48 h, basal, profiling panel (AID 1165).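 Further: viability of MM1S multiple myeloma cells under basal unstimulated conditions.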 The settings on record: higher = more signal.
Test [5] in a line: calcein-AM signal in unstimulated myeloma cells – cell-based, calcein-AM fluorescence, 48 h, PK04 Diversity Set, profiling panel (AID 1166).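 Further: cells grown under basal conditions without added stimulus.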 The settings on record: RPMI8226 myeloma viability, higher = more signal.
Test [6] can be described thus: JC-1 mitochondrial signal, unstimulated HepG2 cells – cell-based, JC-1 fluorescence, 24 h, 100 nL compound, profiling panel (AID 1167). The note with it: HepG2 mitochondrial potential, higher = more signal.
The nature of test [7]: JC-1 mitochondrial signal, unstimulated adipocytes – cell-based, JC-1 fluorescence, 3T3-L1 adipocytes, 24 h, 100 nL compound, profiling panel (AID 1168). The settings on record: JC-1 mitochondrial fluorescence, higher = more signal, called active from +8 up or from −8 down.
The nature of test [8]: JC-1 mitochondrial signal, unstimulated myeloma cells – cell-based, JC-1 fluorescence, RPMI8226, 24 h, 100 nL compound, profiling panel (AID 1169). The note with it: JC-1 mitochondrial potential fluorescence, higher = more signal.
Test [9] in a line: JC-1 mitochondrial signal, unstimulated MM1S myeloma – cell-based, JC-1 fluorescence, 24 h, 100 nL compound, profiling panel (AID 1170). The settings on record: MM1S mitochondrial potential, higher = more signal.
Test [10] in a line: resazurin metabolic signal in A549 cells – cell-based, resazurin fluorescence, 24 h, PK04 Diversity Set, profiling panel (AID 1171). The note with it: A549 viability, higher = more signal, called active from +8 up or from −8 down. Background: The colour change of resazurin is a common sign of viable cells or microbes.

Calls of active or inactive are those of the source.
Further: test concentration not given here.

Take `CN1C(=O)C2C=CC(C(O)c3ccccc3)N(Nc3ccccc3)C2C1=O` (stereo not given): the z-score in test [1] was -1.3; in [2], -0.559; in [3] it was -0.761; in test [4], -1.4; in [5], 0.362; in test [6] it was -1.69. For the same molecule, the z-score in test [7] is -0.441 (inactive); in test [8], 0.636; in test [9] it was -0.207; in test [10], -1.26 (inactive).

Turning to `[N-]=[N+]=NCc1ccccc1[C@H]1OC(c2ccc(OCCCO)cc2)=N[C@@]1(Cc1ccccc1)C(=O)NCc1ccccc1`, the z-score in test [1] is -0.649; in [2], 0.399; in [3] it was 0.71; in test [4] it was -2.04; in [5] it was -3.49; in [6], 0.343. Besides, the z-score in test [7] was 0.544 (inactive); in test [8], -1.35; in test [9], -0.765; in [10], 0.789 (inactive).

As for `COCCOC(=O)N1C(=O)[C@@]2(c3cc(C#CCNC(N)=O)ccc31)[C@H](C(=O)NC[C@H](O)c1ccccc1)[C@H]1C(=O)O[C@H](c3ccccc3)[C@H](c3ccccc3)N1[C@@H]2c1ccccc1OCCO`, the z-score in test [1] is 1.22; in test [2] it was 0.504; in test [3], 0.829; in [4], 0.837; in test [5] it was 0.676; in test [6], -0.523. Besides, the z-score was 0.749 (inactive) in [7], -0.548 in test [8], -1.04 in test [9] and -0.0062 (inactive) in [10].

For `COc1ccc(COC2OC[C@]3(C)[C@H]4C5=C(CN3C(=O)OC(C)(C)C)[C@H](C)C(CO)C(CO)C5CC[C@@H]24)cc1` (stereo not given in full), the z-score is -0.963 in test [1]; 0.627 in [2]; -0.0917 in [3]; 0.0355 in test [4]; -1.17 in [5]; 1.24 in test [6]. In addition, the z-score in test [7] was -0.685 (inactive); in test [8], 0.429; in test [9], 0.0993; in test [10], -1.34 (inactive).

On to `COCC(=C=CC[C@@H](O)c1ccccc1OCCO)C[C@@H](O)c1cc(Cl)cc(Cl)c1O`, for which the z-score was 0.14 in [1]; -0.407 in test [2]; 0.0467 in [3]; -3.32 in [4]; -3.44 in test [5]; -2.21 in [6]. Moreover, the z-score is -1.69 (inactive) in test [7], -0.881 in test [8], -1.15 in test [9] and -0.106 (inactive) in [10].

Regarding `CN1C(=O)C2C=CC(C(O)C3CCCCC3)N(Nc3ccc([N+](=O)[O-])cc3[N+](=O)[O-])C2C1=O` (stereo not given), the z-score is -0.798 in test [1]; -0.156 in [2]; -0.905 in test [3]; -0.193 in test [4]; -0.849 in test [5]; -1.18 in test [6]. Besides, the z-score in [7] was -0.299 (inactive); in [8], 0.464; in test [9], 0.314; in test [10] it was 0.421 (inactive).

In the case of `O=C1O[C@H](c2ccccc2)[C@H](c2ccccc2)N2[C@H]1[C@@H](C(=O)NC[C@H](O)c1ccccc1)[C@]1(C(=O)Nc3ccccc31)[C@H]2c1ccc(OCCO)cc1`, the z-score in test [1] was -0.425; in test [2], 1.61; in [3], -1.41; in [4], -2.53; in test [5] it was -3.09; in [6], -2.29. Also, the z-score in test [7] is 1.95 (inactive); in [8], -1.21; in [9], -1.21; in test [10] it was -0.333 (inactive).

`COc1ccc(NN2C(C(O)c3ccc([N+](=O)[O-])cc3)C=CC3C(=O)N(C4CCCCC4)C(=O)C32)cc1` (stereo not given): the z-score was 0.0649 in test [1]; -1.33 in [2]; 0.52 in test [3]; 0.538 in [4]; -0.465 in test [5]; -0.0181 in test [6]. Also, the z-score in test [7] is 0.369 (inactive); in test [8] it was 0.919; in test [9], -1.71; in test [10] it was 1.01 (inactive).

For the molecule `O=C1NC(=O)C2C1C=CC(C(O)c1cccc3ccccc13)N2Nc1ccccn1` (stereo not given), the z-score is 0.428 in test [1]; -0.608 in [2]; -0.32 in test [3]; 0.002 in test [4]; -0.0565 in test [5]; 0.15 in test [6]. The z-score is -0.0987 (inactive) in [7], -0.216 in [8], -0.184 in test [9] and -0.721 (inactive) in test [10].

Consider `COC(=O)[C@@]1(Cc2ccc(OC)cc2)[C@H]2c3cc(C(=O)N4CCCC4)n(Cc4ccsc4Br)c3C[C@H]2CN1C(=O)c1ccccc1`, for which the z-score in test [1] is -1.92; in test [2], -0.793; in [3], -0.119; in test [4], -3.3; in [5], -4.43; in [6], 0.321. For the same molecule, the z-score in test [7] is -1.05 (inactive); in [8] it was -0.822; in [9] it was -2.91; in test [10], -2.75 (inactive).

On to `C=CCOC(=O)[C@H]1[C@@H]2C(=O)O[C@@H](c3ccccc3)[C@@H](c3ccccc3)N2[C@@H](c2ccc(OCCOC(=O)[C@@H]3C[C@@H]4C(=O)N5CCC[C@H]5C(=O)N4[C@@H]3c3cccc(OCCO)c3)cc2)[C@]12C(=O)Nc1ccccc12`, for which the z-score in test [1] is -0.0865; in [2], 1.05; in test [3] it was -0.786; in [4], -0.423; in [5] it was 0.107; in [6], -1.41. Also, the z-score in [7] was -0.0892 (inactive); in test [8] it was -0.737; in test [9], -0.421; in test [10], -1.65 (inactive).

For the molecule `[N-]=[N+]=Nc1ccccc1[C@H]1OC(c2ccc(OCCCO)cc2)=N[C@@]1(Cc1ccccc1)C(=O)O`, the z-score in [1] is 1.98; in test [2] it was 0.276; in [3], 0.73; in [4] it was -0.0876; in test [5], -0.532; in [6], -0.107. The z-score is 0.222 (inactive) in [7], -0.0546 in [8], -1.2 in test [9] and -0.724 (inactive) in [10].

Take `CN(C)CCCC[C@@H]1NC(=O)[C@H]2C[C@@H](C(=O)NCCCCCNC(=O)CS)[C@@H](c3cccc(OCCO)c3)N2C1=O`: the z-score was 0.33 in test [1]; -0.0603 in [2]; 0.0814 in test [3]; -0.649 in [4]; -0.0199 in test [5]; -0.246 in test [6]. Besides, the z-score was -0.034 (inactive) in test [7], 0.0925 in [8], 0.0356 in test [9] and -0.0288 (inactive) in [10].

As for `O=C1O[C@H](c2ccccc2)[C@H](c2ccccc2)N2[C@H]1[C@@H](C(=O)Nc1nc3ccccc3s1)[C@]1(C(=O)Nc3ccc(C#CCCO)cc31)[C@H]2c1ccc(OCCO)cc1`, the z-score in test [1] was 0.233; in test [2], 0.205; in [3], 1.03; in test [4], -0.265; in test [5], 0.743; in test [6], -3.28. Besides, the z-score in test [7] is 0.491 (inactive); in test [8], -0.995; in test [9], -1.49; in test [10], 0.441 (inactive).

As for `COc1ccc(CCNC(=O)[C@@]2(C)c3ccccc3C(=O)N(Cc3cc(F)cc(C(F)(F)F)c3)[C@H]2c2ccc(CO)cc2)cc1`, the z-score in test [1] was 0.805; in test [2], 0.766; in [3] it was 0.41; in [4], -1.86; in [5] it was -2.07; in test [6], 0.857. Also, the z-score in test [7] is -0.633 (inactive); in test [8] it was -0.601; in test [9] it was 1.08; in [10], 0.396 (inactive).
